{"source": "PubChem BioAssay AID504332", "about": "(National Center for Advancing Translational Sciences (NCATS), 2011)", "note": "In all, about 350,000 compounds went through this assay and about 31,000 (8.9%) were called active. Where a call stands in place of a potency, no number is given. Not shown: some 15% with an inconclusive outcome. The sample holds actives, similar compounds and a random draw of the others, so the mix is not that of the screen. Values without a mark were called inactive. Calls follow the shape of the dose curve; as a rule, active = well fitted inhibition curve with a large enough effect; inconclusive = small, poorly fitted or top-dose-only effect; inactive = no such curve, though single readings can be large or run the other way. Potency is read from the fitted curve at half-maximal effect.", "data": [{"biological_target": "Histone-lysine N-methyltransferase EHMT2 (Homo sapiens) (UniProt Q96KQ7)", "sequence (Q96KQ7 913-1193 limits assumed)": "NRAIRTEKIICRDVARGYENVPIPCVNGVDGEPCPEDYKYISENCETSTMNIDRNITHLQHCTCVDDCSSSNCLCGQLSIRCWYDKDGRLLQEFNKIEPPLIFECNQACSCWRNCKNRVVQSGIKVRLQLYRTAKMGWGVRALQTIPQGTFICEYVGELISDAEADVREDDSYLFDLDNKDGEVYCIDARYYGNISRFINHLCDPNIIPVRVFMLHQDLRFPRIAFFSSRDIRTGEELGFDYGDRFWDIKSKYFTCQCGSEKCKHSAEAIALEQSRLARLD", "experiment": "qHTS Assay for Inhibitors of Histone Lysine Methyltransferase G9a; also: nearly all actives have a fitted effect of over 75% in size", "settings": "G9a H3K9 monomethylation, AlphaScreen, 2 h; series mostly up to 59 µM", "outline": "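Compounds were preincubated with 20 nM G9a for 15 min, after which biotinylated H3K9 peptide (500 nM) and SAM (20 uM) started a 2 h room-temperature reaction. Monomethylated product was quantified by antibody-based AlphaScreen chemiluminescence.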", "values": [{"smiles": "O=C(Cn1c(=S)nc2ccccn21)N1CCc2ccccc2C1", "Potency": "12.6 µM (active)"}, {"smiles": "CCOC(=O)C1CCCN(C(=O)/C=C/c2ccc(OC)cc2)C1", "note": "(centres undefined)", "Potency": "inactive"}, {"smiles": "CCCCC(=O)OC1=CN(Cc2ccccc2)S(=O)(=O)c2ccccc21", "Potency": "inactive"}, {"smiles": "COCCNc1ccc(-c2n[nH]c(=O)c3ccccc23)cc1[N+](=O)[O-]", "activity, negative = inhibition": "-2.77% [at 102 µM]"}, {"smiles": "Clc1nc(NC2CCCC2)nc(N2CCOCC2)n1", "Potency": "inactive"}, {"smiles": "O=c1c(-c2ccccc2Cl)c[nH]n1-c1ccccc1", "Potency": "inactive"}, {"smiles": "CC1CCCCN1S(=O)(=O)CCNC(=O)c1ccccc1", "note": "(centres undefined)", "Potency": "inactive"}, {"smiles": "Cc1cccc(C2CC(=O)Oc3c2c(=O)n(C)c2ccccc32)c1", "note": "(centres undefined)", "Potency": "inactive"}, {"smiles": "COC(=O)c1ccc(/C=N\\n2c(C)nnc2C)cc1", "Potency": "inactive"}, {"smiles": "CC1CCN(C(=O)Cn2c(=O)n(-c3ccc(Cl)cc3)c(=O)c3c4c(sc32)CCC4)CC1", "Potency": "inactive"}, {"smiles": "Cc1ccccc1N1CC(C(=O)Nc2nnc(SCCC3OCCO3)s2)CC1=O", "note": "(centres undefined)", "Potency": "25.1 µM (active)"}, {"smiles": "CCOC(=O)c1ccc(NC(=O)Cn2cc(S(=O)(=O)Cc3ccccc3F)c3ccccc32)cc1", "Potency": "inactive"}, {"smiles": "COc1ccc(N2C(=O)c3cccc4cccc(c34)C2=O)nn1", "activity, negative = inhibition": "-3.86% [at 12.7 µM]"}, {"smiles": "NC(=O)c1ccc(CN2CCC(Cc3ccccc3)CC2)cc1", "activity, negative = inhibition": "3.65% [at 102 µM]"}, {"smiles": "COc1ccccc1N1CCN(C(CNC(=O)C(=O)NCc2ccc(C)cc2)c2cccnc2)CC1", "note": "(centres undefined)", "Potency": "inactive"}, {"smiles": "Cc1cc(OCCN2CCCC2)cc(C(C)C)c1", "Potency": "11.2 µM (active)"}, {"smiles": "CCCN(CCC)CCNC(=O)Cn1cnc2sc(C)c(S(=O)(=O)N3CCC(C)CC3)c2c1=O", "Potency": "inactive"}, {"smiles": "NS(=O)(=O)c1ccc(NC(=S)NC(=O)c2cccc(Br)c2)cc1", "Potency": "inactive"}, {"smiles": "O=C(O)CSC(NC(=O)c1cccnc1)(C(F)(F)F)C(F)(F)F", "Potency": "14.1 µM (active)"}, {"smiles": "COC(=O)Cc1ccc(NC(=S)NCc2ccccc2)cc1", "Potency": "inactive"}, {"smiles": "O=C1CN(C(=O)Nc2ccccc2C(F)(F)F)C(c2ccccc2)c2c(sc3c2CCCC3)N1", "note": "(centres undefined)", "Potency": "inactive"}, {"smiles": "COc1ccc(CCNCc2c(C(=O)O)c(C)n(Cc3cccc(C)c3)c2C)cc1OC", "Potency": "inactive"}, {"smiles": "Cc1ccc(CCCOC(=O)C[N+]2(C)CCCC2)cc1", "Potency": "15.8 µM (active)"}, {"smiles": "CC(=O)N1Cc2ccccc2CC1C(=O)O", "note": "(centres undefined)", "Potency": "17.8 µM (active)"}, {"smiles": "CCC(C)C(N=C1NS(=O)(=O)c2ccccc21)C(=O)N1CCC(C)CC1", "note": "(centres undefined)", "activity, negative = inhibition": "-37.1% [at 102 µM]"}, {"smiles": "CCOCCn1c(-c2ccccc2)nc2ccccc21", "Potency": "inactive"}, {"smiles": "COc1ccc(C(=O)OCC(=O)c2ccc(Cl)s2)c(OC)c1OC", "Potency": "inactive"}, {"smiles": "CCOc1ccc(C(NC(=O)c2cc(OC)c(OC)c(OC)c2)c2cc(Cl)c3cccnc3c2O)cc1", "note": "(centres undefined)", "Potency": "inactive"}, {"smiles": "CCOc1ccc(CN2CCN(Cc3ccon3)CC2CCO)cc1", "note": "(centres undefined)", "Potency": "inactive"}, {"smiles": "COC(=O)C(=Nc1ccccc1)/C(C(=O)C(=O)N(C)c1ccccc1)=C(\\O)c1ccc(Cl)cc1", "Potency": "20 µM (active)"}, {"smiles": "CCOC(=O)c1ccc(NC2Nc3cc(C)nn3S2)cc1", "note": "(centres undefined)", "Potency": "3.16 µM (active)"}, {"smiles": "O=C(NC(=S)Nc1ccccc1C(=O)O)c1ccc(-c2ccc(Br)cc2)o1", "Potency": "22.4 µM (active)"}, {"smiles": "CCOc1ccc2[nH]c(=O)c(CN(Cc3nnnn3Cc3ccccc3)CC3CCCO3)cc2c1", "note": "(centres undefined)", "Potency": "inactive"}, {"smiles": "COCCCNC(=O)C1CC(=O)N(CCc2ccc(F)cc2)C1", "note": "(centres undefined)", "activity, negative = inhibition": "7.57% [at 102 µM]"}, {"smiles": "Cc1ccc(-n2c(CNc3ccc(F)cc3)nnc2SCC(=O)N2CCOCC2)cc1", "Potency": "inactive"}, {"smiles": "O=C(CC(c1cccs1)N1Cc2ccccc2C1=O)Nc1ccc(F)c(F)c1", "note": "(centres undefined)", "Potency": "inactive"}, {"smiles": "Cc1ccc(-c2cc(=O)c3ccc(Cl)cc3[nH]2)cc1", "Potency": "inactive"}, {"smiles": "COc1ccc(/C(O)=C2/C(=O)C(=O)N(c3nc(C)c(C)s3)C2c2ccco2)cc1", "note": "(centres undefined)", "Potency": "44.7 µM (active)"}, {"smiles": "O=C(CN1CCCCC1)NC(=O)Nc1ccccc1F", "Potency": "inactive"}, {"smiles": "CC(=O)Nc1ccc(C(=O)Nc2nc(-c3cc(C)n(Cc4ccccc4)c3C)cs2)cc1", "Potency": "inactive"}, {"smiles": "CCCCOc1ccc(C(=O)Nc2cccc(-c3nc4ccccc4o3)c2C)cc1", "Potency": "inactive"}, {"smiles": "COc1ccc(C)cc1-n1c(-c2ccc(C)cc2)cc2c1CC(C)(C)CC2=O", "Potency": "inactive"}, {"smiles": "CCCCn1c(N)c(N(CC)C(=O)c2ccc(N(C)S(=O)(=O)c3ccc(C)cc3)cc2)c(=O)[nH]c1=O", "activity, negative = inhibition": "8.91% [at 12.7 µM]"}, {"smiles": "O=C1C=C(c2ccnc3cc(Cl)ccc23)C[C@@H](c2ccc3c(c2)OCO3)C1", "activity, negative = inhibition": "-18.7% [at 0.501 µM]"}, {"smiles": "O=C(NCC(=O)N(CC1CCCO1)C(C(=O)NC1CCCCC1)c1ccccc1)c1ccco1", "note": "(centres undefined)", "Potency": "inactive"}, {"smiles": "O=C(Cn1ccc2cc(S(=O)(=O)N3CCCC3)ccc21)NCc1ccccc1", "Potency": "inactive"}, {"smiles": "COc1cccc(C(=O)NNC(=O)c2ccccc2Br)c1", "Potency": "inactive"}, {"smiles": "CC(C)N(C(=O)c1ccc(-c2ccccc2F)cc1)C(C)C", "Potency": "inactive"}, {"smiles": "COC(=O)c1cc(C)sc1NC(=O)CC1Nc2ccccc2NC1=O", "note": "(centres undefined)", "Potency": "50.1 µM (active)"}, {"smiles": "O=S(=O)(NCCc1nnc2ccc(SCc3ccc(Cl)cc3Cl)nn12)c1ccccc1", "Potency": "inactive"}, {"smiles": "Cc1ccc2[nH]c3c(=O)n(CC(=O)NC(C)C)ncc3c2c1", "Potency": "inactive"}, {"smiles": "Cc1ccccc1CNC(=O)C1CCCN(S(=O)(=O)N(C)c2ccc(F)cc2)C1", "note": "(centres undefined)", "Potency": "inactive"}, {"smiles": "Cc1nc2ccccn2c(=O)c1NC(=O)c1c(F)cccc1F", "Potency": "inactive"}, {"smiles": "Cn1c(SCC(=O)N2CCCc3ccccc32)ncc(C(=O)Nc2ccc(F)cc2)c1=O", "Potency": "inactive"}, {"smiles": "COc1ccc(C(C[N+](=O)[O-])n2nc(C)cc2C)cc1", "note": "(centres undefined)", "Potency": "6.31 µM (active)"}, {"smiles": "COc1ccc(NC(=S)NCCN2CCC(C)CC2)cc1", "Potency": "inactive"}, {"smiles": "CC(Oc1cc2oc(=O)c3c(c2cc1Cl)CCCC3)C(=O)NCc1ccncc1", "note": "(centres undefined)", "Potency": "inactive"}, {"smiles": "CC(C)Cn1c(CCC(=O)O)ccc1-c1cccs1", "Potency": "17.8 µM (active)"}, {"smiles": "O=C(CSCc1cnn(-c2ccccc2)c1-n1cccc1)NCc1ccccc1Br", "Potency": "inactive"}, {"smiles": "Cc1ccc(C(=O)NC(=S)NCc2cccnc2)cc1", "Potency": "inactive"}, {"smiles": "COc1ccc(CNCCCO)cc1OC", "Potency": "inactive"}, {"smiles": "COc1cccc(C2Nc3cccc4cccc(c34)N2)c1", "Potency": "20 µM (active)"}, {"smiles": "COc1ccc(CNC(=O)c2cc(C(=O)C3CC3)c[nH]2)cc1", "Potency": "inactive"}, {"smiles": "O=C(CC1C(=O)N(c2ccccc2)C(=O)N1CCc1cccs1)Nc1ccc(F)cc1", "note": "(centres undefined)", "Potency": "inactive"}, {"smiles": "CS(=O)(=O)c1ccc(-c2nnn(CC(=O)Nc3ccc4c(c3)OCCO4)n2)cc1", "Potency": "inactive"}, {"smiles": "COc1ccc(C(C)NC(=O)C2CCCC2)cc1", "note": "(centres undefined)", "activity, negative = inhibition": "49.3% [at 102 µM]"}, {"smiles": "O=C(O)C#Cc1cccc2ccccc12", "Potency": "inactive"}, {"smiles": "COc1cccc(NC(=O)CN2CCN(CC(=O)Nc3ccccc3Cl)CC2)c1", "Potency": "35.5 µM (active)"}, {"smiles": "O=C1C=CC(=O)N1c1ccc(N2CCCCC2)cc1", "Potency": "0.562 µM (active)"}, {"smiles": "CC(C(=O)N(C)CC(=O)Nc1ccccc1C(F)(F)F)N1C(=O)c2ccccc2C1=O", "note": "(centres undefined)", "activity, negative = inhibition": "8.77% [at 12.7 µM]"}, {"smiles": "COc1ccccc1CNS(=O)(=O)CC12CCC(CC1=O)C2(C)C", "note": "(centres undefined)", "Potency": "inactive"}, {"smiles": "COc1ccccc1C(=O)NN1C(=O)C2C3C=CC(O3)C2C1=O", "note": "(centres undefined)", "Potency": "35.5 µM (active)"}, {"smiles": "O=C(COc1ccc(Cl)cc1)NCc1nnc(SCC(=O)NCC2CCCO2)o1", "note": "(centres undefined)", "Potency": "inactive"}, {"smiles": "COc1ccc(CNC(=O)c2cc3c(s2)-c2ccccc2OC3)cc1", "Potency": "inactive"}, {"smiles": "COc1ccc2[nH]c(C(=O)N3CCN(C)CC3)c(C)c2c1", "Potency": "inactive"}, {"smiles": "COc1ccc(OCC(=O)NNC(=O)c2cccc(C)c2)cc1", "activity, negative = inhibition": "1.31% [at 102 µM]"}, {"smiles": "COc1cccc(CNC(=O)CSc2c3c(nc4cc(Cl)ccc24)CCCC3)c1", "Potency": "inactive"}, {"smiles": "CCOc1ccc(C2C(=O)N(C3CCCCC3)CC(=O)N2CCC2=CCCCC2)cc1OC", "note": "(centres undefined)", "Potency": "inactive"}, {"smiles": "Cc1ccc(-c2nc(-c3ccncc3)no2)c(C)c1", "Potency": "inactive"}, {"smiles": "CC(C)CCN(C(=O)Nc1ccc(Cl)c(Cl)c1)C(C)c1cccs1", "note": "(centres undefined)", "Potency": "inactive"}, {"smiles": "O=C1N/C(=C/c2cccs2)C(=O)N1Cc1ccc(F)cc1", "Potency": "inactive"}, {"smiles": "COc1cc(C2CC(=O)N3CN(Cc4ccccc4)CSC3=C2C#N)ccc1OCc1ccccc1", "note": "(centres undefined)", "Potency": "0.891 µM (active)"}, {"smiles": "COc1cc(C(C)=O)ccc1OC(C)C(=O)Nc1ccc(S(=O)(=O)N2CCCC2)cc1", "note": "(centres undefined)", "activity, negative = inhibition": "9.79% [at 12.7 µM]"}, {"smiles": "COc1ccc(C(C#N)(CC(=O)O)c2cnccn2)cc1OC", "note": "(centres undefined)", "activity, negative = inhibition": "3.29% [at 2.33 µM]"}, {"smiles": "Nc1ncc(CN2CCCC(C(=O)Nc3ccc(-c4ccco4)cc3)C2)cn1", "note": "(centres undefined)", "Potency": "50.1 µM (active)"}, {"smiles": "O=C(COc1ccccc1[N+](=O)[O-])NC1CC1", "Potency": "inactive"}, {"smiles": "CCN(CC)S(=O)(=O)c1ccc2c(c1)c(=O)c(C(=O)N1CCN(c3cccc(Cl)c3)CC1)cn2C", "Potency": "inactive"}, {"smiles": "O=C(/C=C/Sc1ncn[nH]1)c1ccc(Cl)cc1", "Potency": "39.8 µM (active)"}, {"smiles": "COC(=O)/C(NC(C)=O)=C(\\C)c1ccc(Cl)cc1", "Potency": "inactive"}, {"smiles": "CCOc1ccc(CCNC(=O)CSc2cc(=O)n(C)c3ccc(Cl)cc23)cc1OCC", "Potency": "inactive"}, {"smiles": "C/C(=N/OC(=O)c1ccc(Br)cc1)c1ccc(C)cc1", "Potency": "inactive"}, {"smiles": "O=C(COC(=O)Cn1cnc2ccccc2c1=O)NCC12CC3CC(CC(C3)C1)C2", "Potency": "inactive"}, {"smiles": "CC(=O)Nc1ccc(S(=O)(=O)N2CCC(C(=O)N[C@@H](Cc3ccccc3)C(=O)O)CC2)cc1", "Potency": "inactive"}, {"smiles": "O=C(Cn1ncc2c3ccccc3n(Cc3ccccc3)c2c1=O)NC1CCCCCC1", "Potency": "inactive"}]}]}
